Test results reported in PubChem BioAssay (EPA / NIEHS).
Where “and” joins values, the source holds several entries; their conditions need not be identical. Equal values may be shown once. A structure can be active in one record and inactive in another. Calls of active or inactive are those of the source. The calls were made as follows: active = hit-call score of the fitted dose curve at least 0.9, where 1 is the maximum; inactive = score below 0.9.

Legend:
[1] = target: Bile acid receptor (Homo sapiens) (UniProt Q96RI1); assay: ATG_IR1_CIS: Attagene CIS-FACTORIAL HepG2 Assay for human Nuclear Receptor Subfamily 1 Group H Member 4 (NR1H4), IR1 submotif (AID 2282946); details: IR1 reporter transcription, actives raise or lower the signal
Outline: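 Transient MRTU transfection, HepG2; 24 h dosing; RNA → RT-PCR → 6-FAM primer extension → HpaI digest → capillary electrophoresis fluorescence. Gain/loss of signal fitted relative to DMSO.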

[2] = ATG_GRE_CIS: Attagene CIS-FACTORIAL HepG2 Assay for human Glucocorticoid Response Elements (GRE) (AID 2282947); details: HepG2 GRE cis-reporter, Attagene multiplex mRNA; actives raise or lower the signal
Outline: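 HepG2 cells transiently transfected with multiple cis-promoter reporter units measure endogenous TF activity; 24 h compound exposure. Reporter mRNA quantified by RT-PCR, FAM labelling, HpaI digestion and capillary electrophoresis; bidirectional fit vs DMSO baseline.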

[3] = ATG_M_32_CIS: Attagene CIS-FACTORIAL HepG2 Assay for M32 Transcription Factor (Internal Marker) (AID 2282949); details: HepG2 Attagene cis-factorial M32 reporter, mRNA; actives raise or lower the signal;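 also: background control marker of the multiplexed CIS panel rather than a real target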
Outline: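 Internal background marker read-out: RT-PCR/capillary electrophoresis fluorescence of reporter transcripts from transiently transfected HepG2 cells after 24 h chemical exposure. Activity fitted bidirectionally relative to DMSO negative control.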

[4] = ATG_M_06_CIS: Attagene CIS-FACTORIAL HepG2 Assay for M06 Transcription Factor (Internal Marker) (AID 2282950); details: HepG2 Attagene CIS-FACTORIAL M06 internal marker reporter; actives raise or lower the signal
Outline: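 Measured 24 h post-dosing in transiently transfected HepG2 cells, this internal-marker endpoint reports reporter mRNA via RT-PCR with fluorescent primer extension and capillary electrophoresis. DMSO served as negative control and baseline for bidirectional fitting.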

[5] = target: Hypoxia-inducible factor 1-alpha (Homo sapiens) (UniProt Q16665); assay: ATG_HIF1a_CIS: Attagene CIS-FACTORIAL HepG2 Assay for human Hypoxia Inducible Factor 1 (HIF1A) (AID 2282951); details: HepG2 Attagene cis-factorial HIF1a reporter transcription; actives raise or lower the signal
Outline: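 Dosed 24 h, transfected HepG2 cells yielded total RNA whose reporter transcripts were RT-PCR-amplified and sized by capillary electrophoresis using fluorescent labelling; DMSO defined baseline, with gain and loss of signal both fitted.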

[6] = target: Hepatocyte nuclear factor 6 (Homo sapiens) (UniProt Q9UBC0); assay: ATG_HNF6_CIS: Attagene CIS-FACTORIAL HepG2 Assay for human Hepatocyte Nuclear Factor 6 (HNF6) (AID 2282952); details: HepG2 Attagene cis-factorial HNF6 reporter transcription; actives raise or lower the signal
Outline: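 HepG2 cells transiently transfected with cis-element-driven multiple reporter transcription units, dosed 24 h; reporter mRNA quantified by RT-PCR, FAM primer extension, HpaI digestion and capillary electrophoresis; bidirectional fit versus DMSO baseline.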

[7] = target: Heat shock factor protein 1 (Homo sapiens) (UniProt Q00613); assay: ATG_HSE_CIS: Attagene CIS-FACTORIAL HepG2 Assay for human Heat Shock Transcription Factor 1 (HSE) (AID 2282953); details: HepG2 HSE cis-reporter, Attagene RNA transcription; actives raise or lower the signal
Outline: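 Reporter mRNA induction in HepG2 is measured 24 h after dosing, using transiently transfected multiplexed cis-regulated reporter units. Signal comes from capillary electrophoresis of labelled RT-PCR products, with DMSO as negative control.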

[8] = ATG_MRE_CIS: Attagene CIS-FACTORIAL HepG2 Assay for human Metal Responsive Element (MRE) (AID 2282954); details: HepG2 MRE cis-reporter transcription, Attagene multiplex; actives raise or lower the signal
Outline: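 HepG2 cells transiently transfected with multiple cis-element reporter units measure endogenous MTF1-driven transcription. After 24 h compound exposure, reporter mRNA is quantified by RT-PCR with 6-FAM labelling, HpaI digestion and capillary electrophoresis; bidirectional fits versus DMSO.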

[9] = ATG_ISRE_CIS: Attagene CIS-FACTORIAL HepG2 Assay for human Interferon Regulatory Factor 1 (IRF1) binding to an Interferon-Stimulated Response Element (ISRE) (AID 2282948); details: HepG2 ISRE cis-reporter (Attagene), mRNA transcription readout; actives raise or lower the signal
Outline: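 Cell-based cis-reporter assay; HepG2; 24 h exposure; reporter mRNA by RT-PCR plus capillary electrophoresis fluorescence; activity in either direction scored relative to DMSO.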

[10] = ATG_PBREM_CIS: Attagene CIS-FACTORIAL HepG2 Assay for human Phenobarbital-responsive Enhancer Module (PBREM) (AID 2282955); details: HepG2 PBREM cis-reporter, Attagene multiplexed transcription; actives raise or lower the signal
Outline: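 Transfected liver-derived HepG2 cells exposed 24 h; PBREM reporter transcript quantified via RT-PCR and capillary electrophoresis, with activity in either direction referenced to DMSO.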

Measured: AC50

Sequence of Bile acid receptor (Homo sapiens) (Q96RI1 whole entry, looked up): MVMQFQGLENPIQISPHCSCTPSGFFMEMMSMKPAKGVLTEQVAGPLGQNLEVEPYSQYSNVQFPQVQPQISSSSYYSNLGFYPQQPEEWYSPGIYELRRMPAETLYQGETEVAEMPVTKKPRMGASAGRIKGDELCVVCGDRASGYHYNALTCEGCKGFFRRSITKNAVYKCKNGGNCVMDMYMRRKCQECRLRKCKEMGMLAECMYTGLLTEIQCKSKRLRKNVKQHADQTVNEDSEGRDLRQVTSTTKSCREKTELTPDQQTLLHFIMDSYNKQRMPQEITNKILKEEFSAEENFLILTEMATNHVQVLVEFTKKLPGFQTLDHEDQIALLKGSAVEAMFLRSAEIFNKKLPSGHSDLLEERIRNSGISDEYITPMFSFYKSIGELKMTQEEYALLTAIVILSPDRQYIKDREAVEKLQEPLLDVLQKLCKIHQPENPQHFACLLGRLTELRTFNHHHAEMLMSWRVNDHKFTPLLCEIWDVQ
Sequence of Heat shock factor protein 1 (Homo sapiens) (Q00613 whole entry, looked up): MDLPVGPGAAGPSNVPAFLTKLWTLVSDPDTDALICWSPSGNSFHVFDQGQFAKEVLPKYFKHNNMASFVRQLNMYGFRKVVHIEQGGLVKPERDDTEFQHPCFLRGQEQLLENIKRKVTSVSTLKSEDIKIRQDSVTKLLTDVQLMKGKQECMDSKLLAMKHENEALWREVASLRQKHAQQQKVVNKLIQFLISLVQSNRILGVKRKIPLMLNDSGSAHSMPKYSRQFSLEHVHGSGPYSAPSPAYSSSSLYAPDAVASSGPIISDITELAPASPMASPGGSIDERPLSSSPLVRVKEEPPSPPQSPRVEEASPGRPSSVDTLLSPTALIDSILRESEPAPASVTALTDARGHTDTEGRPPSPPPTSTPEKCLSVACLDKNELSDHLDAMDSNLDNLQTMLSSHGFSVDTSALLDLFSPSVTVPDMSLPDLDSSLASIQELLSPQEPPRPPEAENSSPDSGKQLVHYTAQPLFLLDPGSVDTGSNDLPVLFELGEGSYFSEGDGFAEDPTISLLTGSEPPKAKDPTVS
Sequence of Hepatocyte nuclear factor 6 (Homo sapiens) (Q9UBC0 whole entry, looked up): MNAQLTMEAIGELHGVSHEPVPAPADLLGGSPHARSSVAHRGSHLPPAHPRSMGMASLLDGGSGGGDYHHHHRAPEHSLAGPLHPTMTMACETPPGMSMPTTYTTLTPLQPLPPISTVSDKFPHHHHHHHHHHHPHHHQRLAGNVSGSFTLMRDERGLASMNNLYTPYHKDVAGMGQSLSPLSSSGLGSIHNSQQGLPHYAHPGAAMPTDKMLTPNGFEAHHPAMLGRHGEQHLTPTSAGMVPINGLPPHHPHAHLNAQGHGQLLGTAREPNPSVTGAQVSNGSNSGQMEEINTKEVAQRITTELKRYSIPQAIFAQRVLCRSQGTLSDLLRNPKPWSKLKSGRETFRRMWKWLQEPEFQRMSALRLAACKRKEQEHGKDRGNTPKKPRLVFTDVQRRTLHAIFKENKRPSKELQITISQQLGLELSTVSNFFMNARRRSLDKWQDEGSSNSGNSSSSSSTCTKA
Sequence of Hypoxia-inducible factor 1-alpha (Homo sapiens) (Q16665 whole entry, looked up): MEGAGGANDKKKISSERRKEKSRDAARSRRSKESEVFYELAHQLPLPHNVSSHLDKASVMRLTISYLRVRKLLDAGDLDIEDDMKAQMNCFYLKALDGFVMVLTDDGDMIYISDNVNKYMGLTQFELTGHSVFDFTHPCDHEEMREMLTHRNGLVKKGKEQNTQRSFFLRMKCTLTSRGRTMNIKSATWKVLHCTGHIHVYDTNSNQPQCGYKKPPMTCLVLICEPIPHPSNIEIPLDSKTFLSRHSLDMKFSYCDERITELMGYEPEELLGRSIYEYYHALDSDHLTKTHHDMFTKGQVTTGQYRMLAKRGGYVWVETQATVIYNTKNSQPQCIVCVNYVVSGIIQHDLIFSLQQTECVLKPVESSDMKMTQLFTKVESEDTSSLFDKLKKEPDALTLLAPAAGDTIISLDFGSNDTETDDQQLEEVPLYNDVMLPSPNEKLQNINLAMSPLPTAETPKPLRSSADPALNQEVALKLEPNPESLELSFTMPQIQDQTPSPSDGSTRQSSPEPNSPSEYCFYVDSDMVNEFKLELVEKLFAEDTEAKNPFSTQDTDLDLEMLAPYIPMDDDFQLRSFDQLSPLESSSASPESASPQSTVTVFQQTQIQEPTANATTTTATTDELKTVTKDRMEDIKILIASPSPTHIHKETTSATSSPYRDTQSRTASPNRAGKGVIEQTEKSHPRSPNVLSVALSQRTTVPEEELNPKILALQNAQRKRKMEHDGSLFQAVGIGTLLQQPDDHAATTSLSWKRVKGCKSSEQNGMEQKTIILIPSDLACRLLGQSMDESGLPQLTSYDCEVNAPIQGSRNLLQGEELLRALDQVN

CC(C)(C)c1cc(/C=C2\SC(N)=NC2=O)cc(C(C)(C)C)c1O
active: [1] 8.2 µM | [7] 20 µM | [8] 15 µM
not listed: [9] | [10]
inactive: all other assays above

COc1cccc([C@H](O)C2CCN(CCc3ccc(F)cc3)CC2)c1OC
active: [5] 27.4 µM
not listed: [9] | [10]
inactive: all other assays above

CCCCOC(=O)c1ccc(O)cc1
active: [9] 148 µM and 151 µM | [7] 148 µM | [8] 143 µM and 129 µM | [10] 58.9 µM
inactive: [1] | [2] | [9] | [3] | [4] | [6] | [7] | [8] | [10]

Cc1oc2c(NC(=O)c3c(Cl)cccc3Cl)cccc2c1C(C)(C)O
active: [1] 158 µM | [9] 26.8 µM | [5] 37.8 µM | [7] 177 µM | [8] 129 µM | [10] 6.18 µM
inactive: [2] | [3] | [4] | [6]

O=c1c(-c2ccc(O)cc2)coc2cc(O)cc(O)c12
inactive: [1] | [2] | [9] | [3] | [4] | [5] | [6] | [7] | [8] | [10]
active: [1] 10.4 µM and 10.6 µM | [8] 81.4 µM and 137 µM | [10] 43.7 µM

O=C(O)Cc1cc(I)c(Oc2ccc(O)c(I)c2)c(I)c1
active: [7] 170 µM [middle of 4 runs] | [8] 80.5 µM [middle of 4 runs]
not listed: [5]
inactive: all other assays above

CC(C)(c1cc(Br)c(O)c(Br)c1)c1cc(Br)c(O)c(Br)c1
inactive: [1] | [2] | [3] | [4] | [5] | [6] | [10]
active: [1] 16.3 µM | [5] 47.1 µM | [7] 49.8 µM and 49.3 µM | [8] 46.7 µM and 48.6 µM

OC12N=C(c3ccccc3)SC1Cc1cc(Cl)ccc12 (stereo not given)
not listed: [9] | [10]
inactive: all other assays above

CCO[Si](CCCNC(N)=O)(OCC)OCC
active: [5] 6.4 µM
inactive: all other assays above

c1ccc(C[n+]2cccc3ccccc32)cc1
inactive: all assays above

O=c1[nH]sc2ccccc12
active: [9] 33.4 µM | [5] 8.86 µM | [7] 52.8 µM
inactive: all other assays above

Cc1cn([C@H]2C[C@H](N=[N+]=[N-])[C@@H](CO)O2)c(=O)[nH]c1=O
not listed: [5] | [10]
inactive: all other assays above

CN1C(=O)N(c2ccccc2Br)Cc2cnc(Nc3ccc4c(c3)OCC(CO)O4)nc21 (stereo not given)
active: [5] 9.59 µM | [8] 33.2 µM
not listed: [10]
inactive: all other assays above

Cc1cc2c(cc1C(F)(F)F)N(C(=O)Nc1ccc(Oc3cccnc3C)nc1)CC2
inactive: all assays above

CCCCCCCCOC(=O)c1cc(O)c(O)c(O)c1
active: [5] 16.9 µM
inactive: all other assays above

O=C(Nc1ccc(Cl)cc1)Nc1ccc(Cl)c(Cl)c1
active: [9] 5.89 µM
inactive: all other assays above

O=C1CCC(C2CCCCC2)CC1
inactive: [1] | [2] | [3] | [4] | [5] | [6] | [7] | [8] | [10]
active: [1] 151 µM and 159 µM | [5] 0.821 µM | [7] 150 µM | [8] 100 µM and 154 µM and 114 µM
